In PubChem BioAssay (NCATS):
Records with an inconclusive call do not appear. Calls of active or inactive are those of the source. Unless noted, calls follow the shape of the dose curve; as a rule, active = well fitted curve in the direction sought with a large enough effect; inconclusive = small, poorly fitted or top-dose-only effect, or another doubt; inactive = no such curve, though single readings can be large; an effect the other way counts as inactive or inconclusive.

Key:
[1] = qHTS drug screen for cell cycle checkpoint inhibitors in PARPi-resistant BRCA-mutant ovarian cancer cell lines. (AID 1963452; calls by dose curve); conditions: PEO1/OlaR viability, CellTiter-Glo luminescence, 96 h, stronger effect = lower value
Summary of the method: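 PEO1, PEO4 and PEO1/OlaR ovarian cancer cells, 600 per well, exposed 96 h at 37C to a dilution series. Viability read by CellTiter-Glo luminescence, normalized to DMSO and empty wells; activity summarized as Z-AUC.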

[2] = qHTS profiling for inhibitors of Plasmodium falciparum proliferation (AID 504749); also: potency is read from the fitted curve at half-maximal effect;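 as to activity, negative = inhibition: 0% = DMSO vehicle and full inhibition = artemisinin control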; as to all read-outs here: nearly all actives have a fitted effect of over 60% in size; conditions: P. falciparum in erythrocytes, SYBR Green DNA, 72 h; for activity, negative = inhibition: at 28.7 µM (top of the series)
Summary of the method: (§1)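 In a 72 h erythrocytic culture (37 C, humidified, 5% CO2) at 2.5% hematocrit and 0.3% starting parasitemia, compounds were tested; SYBR Green I in detergent lysis buffer stained parasite DNA overnight.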

3D7 = experiment: as above; conditions: P. falciparum in erythrocytes, SYBR Green DNA, 72 h; series mostly up to 28.7 µM
Summary of the method: as §1

7G8 = experiment: as above; conditions: P. falciparum in erythrocytes, SYBR Green DNA, 72 h; series mostly up to 28.7 µM
Summary of the method: as §1

AA1029 = experiment: as above; conditions: P. falciparum in erythrocytes, SYBR Green DNA, 72 h; series mostly up to 28.7 µM
Summary of the method: as §1

AS120 = experiment: as above; conditions: P. falciparum in erythrocytes, SYBR Green DNA, 72 h; series mostly up to 28.7 µM
Summary of the method: as §1

ATS189 = experiment: as above; conditions: P. falciparum in erythrocytes, SYBR Green DNA, 72 h; series mostly up to 28.7 µM
Summary of the method: as §1

ATS95 = experiment: as above; conditions: P. falciparum in erythrocytes, SYBR Green DNA, 72 h; series mostly up to 28.7 µM
Summary of the method: as §1

C2A = experiment: as above; conditions: P. falciparum in erythrocytes, SYBR Green DNA, 72 h; series mostly up to 28.7 µM
Summary of the method: as §1

CP185 = experiment: as above; conditions: P. falciparum in erythrocytes, SYBR Green DNA, 72 h; series mostly up to 28.7 µM
Summary of the method: as §1

CP191 = experiment: as above; conditions: P. falciparum in erythrocytes, SYBR Green DNA, 72 h; series mostly up to 28.7 µM
Summary of the method: as §1

CP192 = experiment: as above; conditions: P. falciparum in erythrocytes, SYBR Green DNA, 72 h; series mostly up to 28.7 µM
Summary of the method: as §1

[3] = qHTS for identification of novel therapeutic agents for treatment of microphthalmiaassociated transcription factor (MiT) renal cell carcinoma (RCC) (AID 1963991); conditions: CellTiter-Glo, 48 h, stronger effect = lower value
Summary of the method: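 Three TFE3-fusion RCC cell lines (UOK109, UOK124, UOK145), 500 cells/well, were exposed to the 1912-compound MIPE 4.0 library for 48 hours at 37 C. Viability was read by CellTiter-Glo luminescence, normalised to DMSO (100%) and empty wells (0%), with 11-concentration curve fits.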

[4] = target: Cytochrome P450 1A2 (Homo sapiens) (UniProt P05177); experiment: qHTS for inhibitors of CYPIA2 against the NCATS DSHEA and TCM libraries (AID 1919976); conditions: recombinant CYP1A2 enzyme activity, luminescence; also: potency is read from the fitted curve at half-maximal effect
Summary of the method: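 Furafylline served as the plate control. Compounds met CYP1A2 and pro-luciferin substrate 15 min before NADPH regeneration solution (1x) was added; after 30-45 min at RT, P450-Glo reagent was added for 30 min and luminescence was measured.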

[5] = KB-8-5-11 P-gp reporter qHTS against the NCATS DSHEA and TCM libraries (AID 1919977); conditions: KB-8-5-11 cells; series mostly up to 26.1 µM; also: 0% is about no effect
Summary of the method: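 P-gp-overexpressing KB-8-5-11 cells (500/well) were plated in colchicine-free DMEM with 10% FBS, attached ~4 h, then exposed to substance titrations for ~72 h at 37C. Viability was read by CellTiter-Glo luminescence.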

[6] = qHTS Counterscreen for compound interference against the NCATS DSHEA and TCM libraries (AID 1919978); conditions: firefly luciferase detection reagent interference, luminescence; also: % of control where 0% means no effect
Summary of the method: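 D-luciferin (1 uM final) or 100 mM potassium phosphate buffer alone was preincubated 15 min at RT with compounds (19.5 nM to 39.8 uM final). Luciferin detection reagent was then added and luminescence read after 30 min at RT.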

[7] = Dual reporter qHTS for agonist of Pregnane X Receptor (hPXR) against the NCATS DSHEA and TCM libraries: Fluorescence readout (AID 1920058); conditions: PXR dual reporter cells; series mostly up to 40 µM; also: 0% is about no effect
Summary of the method: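 In this qHTS counter-read, reporter-bearing HepG2 cells in charcoal-stripped serum received substances for approximately 24 h before viability was assessed fluorometrically with CellTiter-Fluor.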

[8] = target: Nuclear receptor subfamily 1 group I member 2 (Homo sapiens) (UniProt O75469); experiment: Dual reporter qHTS for antagonist of Pregnane X Receptor (hPXR) against the NCATS DSHEA and TCM libraries: Luminescence Readout (AID 1920060); conditions: hPXR dual reporter cells, luciferase luminescence, antagonist mode; series mostly up to 40 µM;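 also: HepG2 cells carrying hPXR luciferase reporter stimulated with rifampicin at 2 µM; 0% is about no effect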
Summary of the method: (§2)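 Antagonist mode: rifampicin 2 uM final co-added with compounds to hPXR-LucHepG2 cells for 24 h at 37C. Viability by CellTiter-Fluor, Ex/Em 405/540 nm, 1 h; reporter by ONE-Glo luminescence.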

[9] = Dual reporter qHTS for antagonist of Pregnane X Receptor (hPXR) against the NCATS DSHEA and TCM libraries: Fluorescence Readout (AID 1920061); conditions: PXR dual reporter cells, antagonist mode; series mostly up to 40 µM; also: 0% is about no effect
Summary of the method: as §2

CP194 = experiment: qHTS profiling for inhibitors of Plasmodium falciparum proliferation (AID 504749); also: nearly all actives have a fitted effect of over 60% in size; also: potency is read from the fitted curve at half-maximal effect;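 as to activity, negative = inhibition: 0% = DMSO vehicle and full inhibition = artemisinin control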; conditions: P. falciparum in erythrocytes, SYBR Green DNA, 72 h; series mostly up to 28.7 µM
Summary of the method: as §1

[10] = measured here: PEO1 parental Z-AUC
[11] = TFE3-RCC UOK109 viability, measured here: UOK109 Z-AUC
[12] = TFE3-RCC viability, measured here: UOK124 Z-AUC
[13] = TFE3-RCC viability, measured here: UOK145 Z-AUC

Chain of Cytochrome P450 1A2 (Homo sapiens) (P05177 whole entry, looked up): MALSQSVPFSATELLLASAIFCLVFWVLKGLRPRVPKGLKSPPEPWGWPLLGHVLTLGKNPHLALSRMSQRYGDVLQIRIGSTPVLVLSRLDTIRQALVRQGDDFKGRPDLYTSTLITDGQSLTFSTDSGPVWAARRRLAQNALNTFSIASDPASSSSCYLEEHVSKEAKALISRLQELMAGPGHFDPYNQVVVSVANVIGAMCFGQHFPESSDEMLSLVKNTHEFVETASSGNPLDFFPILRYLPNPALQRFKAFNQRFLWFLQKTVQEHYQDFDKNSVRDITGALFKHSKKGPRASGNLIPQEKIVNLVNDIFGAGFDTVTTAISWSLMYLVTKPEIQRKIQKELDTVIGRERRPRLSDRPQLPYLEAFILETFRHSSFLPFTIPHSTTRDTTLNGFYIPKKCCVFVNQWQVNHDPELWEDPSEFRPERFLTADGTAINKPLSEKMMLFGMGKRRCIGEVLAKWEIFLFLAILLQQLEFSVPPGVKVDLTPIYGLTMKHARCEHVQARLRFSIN
Chain of Nuclear receptor subfamily 1 group I member 2 (Homo sapiens) (O75469 whole entry, looked up): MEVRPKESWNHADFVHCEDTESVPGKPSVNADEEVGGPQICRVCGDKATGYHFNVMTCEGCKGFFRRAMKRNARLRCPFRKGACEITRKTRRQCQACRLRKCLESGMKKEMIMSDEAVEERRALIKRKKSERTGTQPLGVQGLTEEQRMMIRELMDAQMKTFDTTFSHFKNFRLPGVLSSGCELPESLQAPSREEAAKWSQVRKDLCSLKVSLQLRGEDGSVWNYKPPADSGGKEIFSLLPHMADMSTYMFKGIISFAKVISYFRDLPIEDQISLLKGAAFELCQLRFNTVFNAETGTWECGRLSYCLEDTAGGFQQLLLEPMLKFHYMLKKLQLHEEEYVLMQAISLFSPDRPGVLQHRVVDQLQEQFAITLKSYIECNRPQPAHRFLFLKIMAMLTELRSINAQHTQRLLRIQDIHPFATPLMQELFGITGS

In the case of `C=C(C)[C@H]1Cc2c(ccc3c2O[C@@H]2COc4cc(OC)c(OC)cc4[C@@H]2C3=O)O1`, the Z-AUC [1] is reported as -1.61 (inactive), the Z-AUC [1, 10] is reported as -2.63 and the Z-AUC ([1]; measured here: PEO4 Z-AUC) is reported as -1.87. The activity, negative = inhibition ([2]; parasite line A) was -0.828% (inactive), the activity, negative = inhibition ([2]; parasite line B) was -4.67% (inactive) and the Potency (3D7) was “inactive”. The Potency (7G8) was 10 µM (active), the Potency (AA1029) was “inactive” and the Potency (AS120) was “inactive”. For the same compound, the Potency (ATS189) was “inactive”, the Potency (ATS95) was “inactive” and the Potency (C2A) was “inactive”. The Potency (CP185) was “inactive”, the Potency (CP191) was “inactive” and the Potency (CP192) was “inactive”.
With `COC[C@@H](NC(C)=O)C(=O)NCc1ccccc1` the Z-AUC [1] was -0.757 (inactive), the Z-AUC [1, 10] was 0.116 and the Z-AUC ([1]; measured here: PEO4 Z-AUC) was -0.684. For the same compound, the z-score [3, 11] was -0.0332, the z-score [3, 12] was 0.828 and the z-score [3, 13] was 0.367.
With `C=C1C[C@@H]2[C@H](CC[C@]3(C)C(=O)CC[C@@H]23)[C@@]2(C)C=CC(=O)C=C12` the Z-AUC [1] was 1.28 (inactive), the Z-AUC [1, 10] was 0.968 and the Z-AUC ([1]; measured here: PEO4 Z-AUC) was 1.01.
With `O=C(O)C(=O)c1cn(Cc2ccccc2)c2ccc(-c3ccc(OC(F)(F)F)cc3)cc12` the Z-AUC [1] was -0.0319 (inactive), the Z-AUC [1, 10] was 0.702 and the Z-AUC ([1]; measured here: PEO4 Z-AUC) was 0.863.
In the case of `CC(C)=CCOc1c2occc2cc2ccc(=O)oc12`, the Potency [4] is reported as 1.26 µM (active), the outcome [5] is reported as “inactive” and the max response [6] is reported as 2.08% (inactive). The outcome [7] was “inactive”, the outcome [8] was “inactive” and the outcome [9] was “inactive”.
For `Cc1cc(SCc2sc(-c3ccc(C(F)(F)F)c(F)c3)nc2C)ccc1OCC(=O)O`, the Z-AUC [1] was -0.925 (inactive), the Z-AUC [1, 10] was -0.906 and the Z-AUC ([1]; measured here: PEO4 Z-AUC) was -0.303.
For `Fc1ccc(C(OCCN2CCN(CCCc3ccccc3)CC2)c2ccc(F)cc2)cc1`, the Z-AUC [1] was 0.198 (inactive), the Z-AUC [1, 10] was -0.0312 and the Z-AUC ([1]; measured here: PEO4 Z-AUC) was -0.0118. The Potency ([2]; parasite line A) was 8.91 µM (active), the Potency ([2]; parasite line B) was 11.2 µM (active) and the Potency (3D7) was 8.91 µM (active). For the same compound, the Potency (7G8) was 3.55 µM (active), the Potency (AA1029) was 7.08 µM (active) and the Potency (AS120) was 4.47 µM (active). The Potency (ATS189) was 8.91 µM (active), the Potency (ATS95) was 7.94 µM (active) and the Potency (C2A) was 11.2 µM (active). The Potency (CP185) was 10 µM (active) and the Potency (CP191) was 10 µM (active).
With `O=c1[nH]c2ccccc2n1CCCN1CCC(n2c(=O)[nH]c3cc(Cl)ccc32)CC1` the Z-AUC [1] was 1.58 (inactive), the Z-AUC [1, 10] was 0.892 and the Z-AUC ([1]; measured here: PEO4 Z-AUC) was 0.827. For the same compound, the Potency ([2]; parasite line A) was 11.2 µM (active), the Potency (7G8) was 1.41 µM (active) and the Potency (AS120) was 5.01 µM (active). The Potency (C2A) was 11.2 µM (active) and the Potency (CP191) was 3.98 µM (active).
For `COC1(CS(=O)c2ccccc2)CCN(CCc2c[nH]c3ccc(F)cc23)CC1` (stereo not drawn), the Z-AUC [1] was 0.788 (inactive), the Z-AUC [1, 10] was 0.436 and the Z-AUC ([1]; measured here: PEO4 Z-AUC) was 0.362.
With `Cn1cc(C2=C(c3cn(C4CCN(Cc5ccccn5)CC4)c4ccccc34)C(=O)NC2=O)c2ccccc21` the Z-AUC [1] was -0.351 (inactive), the Z-AUC [1, 10] was 0.347 and the Z-AUC ([1]; measured here: PEO4 Z-AUC) was 0.154.
With `COc1ccc(C(=O)c2c(C)n(CCN3CCOCC3)c3ccccc23)cc1` the Z-AUC [1] was 0.0561 (inactive), the Z-AUC [1, 10] was -0.45 and the Z-AUC ([1]; measured here: PEO4 Z-AUC) was -1.01. For the same compound, the z-score [3, 11] was 0.603, the z-score [3, 12] was 0.604 and the z-score [3, 13] was 0.655. For the same compound, the activity, negative = inhibition ([2]; parasite line A) was -0.832% (inactive), the activity, negative = inhibition ([2]; parasite line B) was 8.06% (inactive) and the Potency (3D7) was “inactive”. The Potency (7G8) was 12.6 µM (active), the Potency (AA1029) was “inactive” and the Potency (AS120) was “inactive”. The Potency (ATS189) was “inactive”, the Potency (ATS95) was “inactive” and the Potency (C2A) was “inactive”. The Potency (CP185) was “inactive”, the Potency (CP191) was “inactive” and the Potency (CP192) was “inactive”. The Potency (CP194) was “inactive”.
In the case of `Cc1cccc(C)c1NC(=O)CN1CCCC1=O`, the Z-AUC [1] is reported as 0.64 (inactive), the Z-AUC [1, 10] is reported as 0.59 and the Z-AUC ([1]; measured here: PEO4 Z-AUC) is reported as 1.08. The z-score [3, 11] was 1.77, the z-score [3, 12] was 0.0528 and the z-score [3, 13] was 0.844.
In the case of `N[C@@H]1C[C@H]1c1ccccc1`, the Z-AUC [1] is reported as 0.628 (inactive), the Z-AUC [1, 10] is reported as 1.13 and the Z-AUC ([1]; measured here: PEO4 Z-AUC) is reported as 0.895.
For `C[C@]12CCC(=O)C(O)=C1CC[C@@H]1[C@@H]2CC[C@]2(C)C(=O)CC[C@@H]12`, the Z-AUC [1] was 0.873 (inactive), the Z-AUC [1, 10] was 1.02 and the Z-AUC ([1]; measured here: PEO4 Z-AUC) was 1.06.
With `Cc1sc2c(c1C)C(c1ccc(Cl)cc1)=N[C@@H](CC(=O)OC(C)(C)C)c1nnc(C)n1-2` the Z-AUC [1] was -0.873 (inactive), the Z-AUC [1, 10] was -0.421 and the Z-AUC ([1]; measured here: PEO4 Z-AUC) was -0.731.
